Read-out in experiment [1]: Vascular cell adhesion molecule 1 (VCAM1), VCAM1 (gene 7412)
The experiment is described as follows: BSK_4H_VCAM1: BioMAP Diversity Plus: 4H Assay for Vascular cell adhesion molecule 1 (VCAM1) Biomarker Activity (AID 2283033).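 As to outcome: cell-surface VCAM-1 protein measured by ELISA.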 Conditions: primary human endothelial cells (HUVEC); actives raise or lower the signal. The gist of the method:
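VCAM-1 ELISA read 24 h after chemical dosing of HUVEC in the BioMAP 4H system, with gain or loss of signal fitted relative to DMSO. Parallel SRB staining (560 nm) checked overt cytotoxicity.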

Read-out in experiment [2]: Interferon-gamma inducible Protein 10 (IP10), CXCL10 (gene 3627)
In words: BSK_BE3C_IP10: BioMAP Diversity Plus: BE3C Assay for Interferon-gamma inducible Protein 10 (IP10) Biomarker Activity (AID 2283034). As to conditions: primary human bronchial epithelial cells; actives raise or lower the signal. The method in brief: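 IP-10 quantified by ELISA in human primary bronchial epithelial cell cultures at 24 hours post-dosing. Gain or loss of signal fitted relative to DMSO; parallel SRB staining assessed overt cytotoxicity.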

Read-out in experiment [3]: Monokine induced gamma interferon (MIG), CXCL9 (gene 4283)
The experiment is described as follows: BSK_BE3C_MIG: BioMAP Diversity Plus: BE3C Assay for Monokine induced gamma interferon (MIG) Biomarker Activity (AID 2283035). Conditions: primary human bronchial epithelial cells; actives raise or lower the signal. The method in brief: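 ELISA quantified MIG after 24 h exposure of primary bronchial epithelial cultures, analysed in both directions relative to DMSO. Cytotoxicity tracked in parallel cultures by sulforhodamine B staining.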

Read-out in experiment [4]: Transforming growth factor beta 1 (TGFb1), TGFB1 (gene 7040)
In words: BSK_BE3C_TGFb1: BioMAP Diversity Plus: BE3C Assay for Transforming growth factor beta 1 (TGFb1) Biomarker Activity (AID 2283036;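 as to outcome: TGF-b1 protein level measured by ELISA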). Conditions: primary human bronchial epithelial cells; actives raise or lower the signal. The method in brief: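 ELISA readout of TGF-b1 from human lung bronchial epithelial primary cells, taken 24 h post-treatment. Gain or loss of signal fitted relative to DMSO baseline, with parallel SRB staining for overt cytotoxicity.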

Read-out in experiment [5]: Plasminogen activator inhibitor-1 (PAI1), SERPINE1 (gene 5054)
In words: BSK_BE3C_PAI1: BioMAP Diversity Plus: BE3C Assay for Plasminogen activator inhibitor-1 (PAI1) Biomarker Activity (AID 2283037). Conditions: primary human bronchial epithelial cells; actives raise or lower the signal. The gist of the method: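 PAI-1 was measured by ELISA in human primary bronchial epithelial cultures 24 h after chemical dosing, with cytotoxicity checked by SRB total-protein staining in parallel cultures. Activity was fitted in both directions relative to DMSO.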

Read-out in experiment [6]: urokinase plasminogen activator (uPA), PLAU (gene 5328)
In words: BSK_BE3C_uPA: BioMAP Diversity Plus: BE3C Assay for urokinase plasminogen activator (uPA) Biomarker Activity (AID 2283038).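 As to outcome: uPA protein level quantified by ELISA in cell cultures; uPA read one day after compound addition.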 Conditions: primary human bronchial epithelial cells; actives raise or lower the signal. The method in brief:
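ELISA for uPA on human primary bronchial epithelial cultures 24 h post-treatment, gain or loss against DMSO. Parallel SRB staining (0.1% after 10% TCA fixation, 560 nm) assessed overt cytotoxicity.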

Read-out in experiment [7]: Urokinase-type plasminogen activator receptor (uPAR), PLAUR (gene 5329)
The experiment is described as follows: BSK_BE3C_uPAR: BioMAP Diversity Plus: BE3C Assay for Urokinase-type plasminogen activator receptor (uPAR) Biomarker Activity (AID 2283039).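 As to outcome: cells exposed to compound for one day before measurement.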 Conditions: primary human bronchial epithelial cells; actives raise or lower the signal. The method in brief:
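uPAR levels were measured by ELISA after 24 h compound treatment of primary human bronchial epithelial cells, fitted in both directions relative to DMSO. Parallel SRB staining served as the cytotoxicity read-out.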

Read-out in experiment [8]: Interleukin-6 (IL6), IL6 (gene 3569)
In words: BSK_CASM3C_IL6: BioMAP Diversity Plus: CASM3C Assay for Interleukin-6 (IL6) Biomarker Activity for (AID 2283040). Conditions: primary human coronary artery smooth muscle cells; actives raise or lower the signal.

Read-out in experiment [9]: Tissue plasminogen activator (tPA), PLAT (gene 5327)
The experiment is described as follows: BSK_BE3C_tPA: BioMAP Diversity Plus: BE3C Assay for Tissue plasminogen activator (tPA) Biomarker Activity (AID 2283041).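 As to outcome: tPA level quantified by ELISA one day after compound addition.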 Conditions: primary human bronchial epithelial cells; actives raise or lower the signal. The gist of the method: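 tPA measured by ELISA 24 h after dosing human primary bronchial epithelial cells (BE3C system). Changes in either direction were fitted against DMSO. Parallel cultures were stained with SRB to flag overt cytotoxicity.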

Read-out in experiment [10]: Interleukin-8 (IL8), CXCL8 (gene 3576)
In words: BSK_CASM3C_IL8: BioMAP Diversity Plus: CASM3C Assay for Interleukin-8 (IL8) Biomarker Activity (AID 2283042).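 Also: IL-8 protein level quantified by ELISA.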 Conditions: primary human coronary artery smooth muscle cells; actives raise or lower the signal.

Read-out in experiment [11]: Human Leukocyte Antigen - DR isotype (HLADR), HLA-DRA (gene 3122)
In words: BSK_CASM3C_HLADR: BioMAP Diversity Plus: CASM3C Assay for Human Leukocyte Antigen - DR isotype (HLADR) Biomarker Activity (AID 2283043).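 Also: cell-surface HLA-DR protein level quantified by ELISA.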 As to conditions: primary human coronary artery smooth muscle cells; actives raise or lower the signal.

Read-out in experiment [12]: Low-density lipoprotein receptor (LDLR), LDLR (gene 3949)
The experiment is described as follows: BSK_CASM3C_LDLR: BioMAP Diversity Plus: CASM3C Assay for Low-density lipoprotein receptor (LDLR) Biomarker Activity (AID 2283045).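 Also: LDLR protein level on the cell surface quantified by ELISA.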 Conditions: primary human coronary artery smooth muscle cells; actives raise or lower the signal.

Read-out in experiment [13]: Monocyte Chemoattractant Protein-1 (MCP1), CCL2 (gene 6347)
In words: BSK_CASM3C_MCP1: BioMAP Diversity Plus: CASM3C Assay for Monocyte Chemoattractant Protein-1 (MCP1) Biomarker Activity (AID 2283046).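 Also: MCP-1 level quantified by ELISA 24 h after dosing.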 Conditions: primary human coronary artery smooth muscle cells; actives raise or lower the signal.

Experiment [14] can be described thus: BSK_CASM3C_Proliferation: Cell Proliferation Assessment in the BioMAP Diversity Plus: CASM3C Assay (AID 2283047).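 Also: sulforhodamine B total protein stain as relative cell number at 560 nm; sub-confluent cells exposed 48 h before staining; fitted both ways against DMSO so gain or loss of cell number.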 Conditions: primary human coronary artery smooth muscle cells.
Read-out in experiment [15]: Monokine induced gamma interferon (MIG), CXCL9 (gene 4283)
The experiment is described as follows: BSK_CASM3C_MIG: BioMAP Diversity Plus: CASM3C Assay for Monokine induced gamma interferon (MIG) Biomarker Activity (AID 2283048).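 Also: MIG protein level measured by ELISA.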 As to conditions: primary human coronary artery smooth muscle cells; actives raise or lower the signal.

Read-out in experiment [16]: serum amyloid A (SAA), SAA1 (gene 6288)
In words: BSK_CASM3C_SAA: BioMAP Diversity Plus: CASM3C Assay for serum amyloid A (SAA) Biomarker Activity (AID 2283049).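 Also: SAA protein level quantified by ELISA.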 Conditions: primary human coronary artery smooth muscle cells; actives raise or lower the signal.

Experiment [17] can be described thus: BSK_CASM3C_SRB: Viability Assessment in the BioMAP Diversity Plus: CASM3C Assay (AID 2283050). Conditions: primary human coronary artery smooth muscle cells.
Read-out in experiment [18]: Thrombomodulin, THBD (gene 7056)
In words: BSK_CASM3C_Thrombomodulin: BioMAP Diversity Plus: CASM3C Assay for Thrombomodulin Biomarker Activity (AID 2283051).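 Also: thrombomodulin protein level measured by ELISA 24 h after dosing.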 As to conditions: primary human coronary artery smooth muscle cells; actives raise or lower the signal.

Read-out in experiment [19]: Tissue Factor, F3 (gene 2152)
In words: BSK_CASM3C_TissueFactor: BioMAP Diversity Plus: CASM3C Assay for Tissue Factor Biomarker Activity (AID 2283052).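 Also: cell surface tissue factor protein level read by ELISA.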 As to conditions: primary human coronary artery smooth muscle cells; actives raise or lower the signal.

Read-out in experiment [20]: Macrophage colony-stimulating factor (MCSF), CSF1 (gene 1435)
The experiment is described as follows: BSK_CASM3C_MCSF: BioMAP Diversity Plus: CASM3C Assay for Macrophage colony-stimulating factor (MCSF) Biomarker Activity (AID 2283044).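 Also: M-CSF protein amount quantified by ELISA after 24 h exposure.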 Conditions: primary human coronary artery smooth muscle cells; actives raise or lower the signal.

The text below walks through data of PubChem BioAssay (EPA / NIEHS).

The source holds several records for some structures; these can differ, active in one and inactive in another. The source made the active and inactive calls. The calls were made as follows: active = hit-call score of the fitted dose curve at least 0.9, where 1 is the maximum; inactive = score below 0.9.

As to `CN(C)CCOC(c1ccccc1)c1ccccc1`, the AC50 – broadly, the concentration at which the activity in the assay is half-maximal – in experiment [1] was 2.03 µM (active). Moreover, the result in [2], in [3], in experiment [4], in experiment [5], in [6] and in [7] was inactive. In addition, the outcome in experiment [8], in experiment [9], in [10], in experiment [11], in experiment [12] and in [13] was inactive. For the same molecule, the outcome in [14], in [15], in [16], in [17], in [18] and in experiment [19] was inactive.

As to `C[C@]12CC[C@@H]3c4ccc(O)cc4CC[C@H]3[C@@H]1C[C@@H](O)[C@@H]2O`, the result in [1], in [2], in experiment [3], in experiment [4], in experiment [5] and in [6] was inactive. The outcome in experiment [7], in experiment [8], in experiment [9], in [10], in experiment [11] and in experiment [12] was inactive. Also, the result in experiment [13], in [14], in experiment [15], in experiment [16], in experiment [17] and in experiment [18] was inactive. Further, the result in experiment [19] was inactive. The AC50 in experiment [20] was 8.12 µM (active).

For `O=C1OC2(c3ccccc31)c1cc(I)c(O)c(I)c1Oc1c2cc(I)c(O)c1I`, the AC50 in [2] is 13.6 µM (active); in experiment [3], 19.9 µM (active); in experiment [4] it was 3.9 µM (active); in experiment [5], 4.07 µM (active); in [6], 8.35 µM (active); in experiment [7], 6.1 µM (active). Also, the AC50 in [8] was 0.9 µM (active); in [9] it was 5.58 µM (active); in [20], 3.7 µM (active); in [13], 6.12 µM (active); in experiment [18], 2.38 µM (active). The outcome in experiment [10], in [11], in [12], in experiment [14], in experiment [15] and in [16] was inactive. Moreover, the outcome in experiment [17] and in experiment [19] was inactive.

`Oc1ccc(Cc2ccccc2O)cc1`: the outcome in experiment [1], in experiment [2], in experiment [3], in [5], in experiment [6] and in experiment [7] was inactive. In addition, the result in [8], in experiment [9], in [10], in [11], in [20] and in [12] was inactive. The result in experiment [13], in experiment [14], in [15], in experiment [16], in experiment [17] and in experiment [18] was inactive. In addition, the result in [19] was inactive. In addition, the AC50 in [11] is 10.8 µM (active).

`Clc1ccc(Nc2nnc(Cc3ccncc3)c3ccccc23)cc1`: the result in [1], in experiment [3], in experiment [4], in [7], in experiment [8] and in experiment [9] was inactive. The outcome in experiment [10], in [11], in [20], in [12], in experiment [13] and in experiment [17] was inactive. The outcome in experiment [18] was inactive. Besides, the AC50 in experiment [5] was 3.84 µM (active); in experiment [6] it was 5.6 µM (active); in experiment [14], 3.48 µM (active); in experiment [16] it was 0.507 µM (active); in experiment [19], 8.4 µM (active).
